Compounds with a hit are over-represented: about 2.4% of the library has one in this group of screens.
AmpC nodet inh = Promiscuous and Specific Inhibitors of AmpC Beta-Lactamase (assay without detergent). P00811. AmpC nitrocefin hydrolysis, absorbance 480 nm, no detergent. Potency, µM (doses to about 28.7 µM). hit rate 1.8% among 71,000. AID 585, 2007
Target sequence (P00811 whole entry, looked up): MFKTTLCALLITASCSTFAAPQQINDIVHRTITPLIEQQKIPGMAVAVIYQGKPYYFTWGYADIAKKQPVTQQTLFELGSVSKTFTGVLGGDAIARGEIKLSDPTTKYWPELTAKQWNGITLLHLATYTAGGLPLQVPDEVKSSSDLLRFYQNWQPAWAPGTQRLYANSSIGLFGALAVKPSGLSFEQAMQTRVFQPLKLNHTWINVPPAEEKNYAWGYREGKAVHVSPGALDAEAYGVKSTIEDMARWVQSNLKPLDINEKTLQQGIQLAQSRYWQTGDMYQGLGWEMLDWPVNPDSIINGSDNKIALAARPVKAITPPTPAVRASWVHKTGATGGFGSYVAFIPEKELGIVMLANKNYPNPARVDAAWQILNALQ
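AmpC, 20 mM phosphate pH 7.0; 15 min cpd preinc, RT; start with nitrocefin (800 uM stock); A480 kinetic read, 20 s intervals, 4 min. No-enzyme wells = negative control.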
SmPrx2 inh = Schistosoma Mansoni Peroxiredoxins (Prx2) | hit rate 0.07% among 65,000 | AID 448, 2006 | Potency, µM | Schistosoma mansoni peroxiredoxin 2 (Prx2) | S. mansoni Prx2 activity coupled to TGR/GSH (TGR is thioredoxin glutathione reductase), NADPH fluorescence loss, qHTS
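Prx2 activity was followed as the loss of NADPH fluorescence (ex 365/em 450 nm), read every 30 sec for 8 min after H2O2 start. The enzyme mix (50 nM Prx2, 25 nM TGR, GSH, NADPH; pH 7.4 phosphate buffer) was incubated with compound for 15 min at room temperature first.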
LT uptake inh = qHTS Assay for Anthrax Lethal Toxin Internalization | AID 912, 2007 | hit rate 0.67% among 70,000 | Potency, µM (doses to about 40 µM), hits mostly inhibitors | Cells, anthrax lethal toxin internalization, FRET ratio (460/530); note: nearly all actives have a fitted effect of over 50% in size
AmpC inh det = Promiscuous and Specific Inhibitors of AmpC Beta-Lactamase (assay with detergent); P00811; purified AmpC, nitrocefin hydrolysis with detergent; Potency, µM (top dose mostly 28.7 µM); hit rate 0.09% among 71,000; active = well fitted curve in the direction sought with a large enough effect; inconclusive = small, poorly fitted or top-dose-only effect
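E. coli AmpC (5.3 nM) in 20 mM phosphate pH 7.0 with 0.01% Triton X-100, preincubated 15 min RT with compound; nitrocefin (2 uL of 800 uM stock) hydrolysis followed by 480 nm absorbance every 20 s over 4 min.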
Each line names hits and unclear results; the compound was inactive in the other large screens; [ ] = dose if it differs, or a comment. Unless noted, calls come from the whole dose curve.

O=C(C1CCCN1S(=O)(=O)c1cccc2cccnc12)N1CCc2ccccc2C1 (stereo not drawn)	AmpC nodet inh 3.98µM[single pt active]
CC1CCN(S(=O)(=O)c2ccc3c(c2)oc(=O)n3CC(=O)N2c3ccccc3CC2C)CC1 (stereo not drawn)	LT uptake inh inconclusive
Cc1ccc(Cn2ccc(NC(=O)c3cc(-c4ccccc4)on3)n2)cc1	AmpC nodet inh inconclusive
Cn1c(C(=O)N2CCN(c3ccc(F)cc3)CC2)cc2c(=O)n(C)c3ccccc3c21	none
Cc1nn(S(=O)(=O)N(C)C)c(C)c1CN1C(=O)c2ccccc2C1=O	none
O=C(C1CCN(S(=O)(=O)c2cccc3cccnc23)CC1)N1CCCC1	none
Oc1c(CN2CCc3ccccc3C2)cc(Cl)c2cccnc12	AmpC nodet inh 2.51µM[single pt active], LT uptake inh inconclusive
COc1cccc(Cn2c(C3CC3)nc3ccc(NC(=O)c4ccco4)cc3c2=O)c1	LT uptake inh 13µM
O=C(C1CC(c2ccc(F)cc2)=NO1)N1CCCCC1 (stereo not drawn)	none
CC1CCN(c2c(NCc3ccc(C(=O)NCC4COc5ccccc5O4)cc3)c(=O)c2=O)CC1 (stereo not drawn)	AmpC nodet inh 4µM[single pt active]
CCC(C)NC(=O)CS(=O)Cc1nc(-c2cccc(C)c2)oc1C (stereo not drawn)	AmpC nodet inh 4µM[single pt active]
CCOc1cc(C(=O)NC(C)COC)cc(OCC)c1OCC (stereo not drawn)	none (no result: SmPrx2 inh)
COc1ccc(-c2csc(Cc3nnc4n3CCCCC4)n2)cc1	none
Cc1cccc(N2CCN(C(=O)c3cc4c(C)nc5ccccc5c4o3)CC2)c1C	LT uptake inh 10µM
CCOC(=O)N1CCC(NC(=O)CCc2c(C)nc3c(c(C)nn3-c3ccccc3)c2C)CC1	AmpC nodet inh 4µM[single pt active]
O=C(Nc1ccc(F)cc1F)N1CCN(C/C=C/c2ccccc2)CC1	AmpC nodet inh 3.98µM[single pt active]
CCC(=O)c1ccc(OCC(O)CN2CCOCC2)cc1 (stereo not drawn)	none
Cc1oc(-c2ccc(Cl)cc2)nc1CN1CCC(C(=O)NCCCN2CCCC2=O)CC1	none
Cc1cc(-c2ccccc2)n2ncc(C#N)c2n1	AmpC nodet inh 3.98µM[single pt active]
CC(C)(C)NC[C@H](O)c1ccc(O)c(CO)c1	LT uptake inh inconclusive
Cc1cc(C(=O)CN2CC(C)OC(C)C2)c(C)n1-c1ccccc1 (stereo not drawn)	AmpC nodet inh 4µM[single pt active]
Cc1c(C(=O)Nc2ccncc2)sc2nc(-c3ccccc3)cn12	none
COc1ccc(Br)cc1C1CC(=O)N2CN(C)CSC2=C1C#N (stereo not drawn)	AmpC nodet inh 4µM[single pt active]
CN1CCN(c2nc3c(c(=O)n(C)c(=O)n3C)n2CCSc2nc3ccccc3s2)CC1	none
CCCC/C=C/C(NC(=O)c1ccccc1)c1ccccc1 (stereo not drawn)	LT uptake inh inconclusive
O=C(Nc1ccc(S(=O)(=O)N2CCc3ccccc32)cc1)c1ccco1	none
Cn1c(=O)c(-c2cccs2)nc2cncnc21	LT uptake inh inconclusive
O=C(NCc1cccs1)C1CCN(c2ccc(S(=O)(=O)N3CCOCC3)cc2Cl)CC1	LT uptake inh inconclusive
COc1ccc2c(c1)OC13CCN(C)CC1C2C(C(=O)c1ccc(F)cc1)C(=O)N3 (stereo not drawn)	AmpC nodet inh 3.98µM[single pt active]
Clc1ccc(-c2nnc(N3CCCC3)nn2)cc1	AmpC nodet inh 10µM (no result: LT uptake inh)
CCOc1ccc(N(CC(=O)Nc2ccc(C)cc2)S(=O)(=O)c2c(C)noc2C)cc1	LT uptake inh inconclusive
CN(C)c1ccc(C(=O)OCC(=O)Nc2ccc(S(N)(=O)=O)cc2)cc1	AmpC nodet inh 16µM[single pt active]
